Laboratory results: the supplement of paper PMC6555819

system: VDR:RXRa (NR concentration 270 nM, RXRa partner concentration 90 nM); experiment: PBM binding z-score (relative to random genomic background probes); higher = stronger binding; sequences stand for … in GC…GCGATTGACAGCGTAGAATGAAGG
Description: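 Protein-binding microarray (Agilent 4x180K custom design, double-stranded 60-nt probes: 5' GC cap, 34-nt variable region, 24-nt constant primer region; full probe sequence given). Purified or IVT nuclear receptor:RXRα heterodimers (3:1 NR:RXRα, mostly 270:90 nM) or homodimers were incubated for 1 h in PBS with 2% milk and no ligand, then detected with Alexa488 antibodies. Fluorescence from o1-orientation probes (~5 replicates averaged) was converted to z-scores against 500 random hg19 background probes. Variable regions are seed direct-repeat (DR0–DR5) sites, all their single-nucleotide variants and half-site ablations.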

Sequence | PBM binding z-score
ATCGAAAGGTCGAGGTGTGTATAGAGAAAGGGAA | 2.32
CCGACTGGGGCAGAAAGGTTACCACACCATCCGG | 1.15
ATCTCTAGGTAACAAGTTGAGTGAAAGAGAGGAC | 0.415
AGTCACAGTTCATCTAGGTAACGTAAGATATGCT | 3.05
CCAGACAGGTGTAAGGTAACTCAGTCTGGTACGC | 0.0147
CCTACTGGGCGAAAGGTCATTGATTCCAATGCTC | 4.43
TCTAGTTCGTCAAAGGTCACACACTCGAAATGCG | 5.77
TGAATGAGGTTAACGATCAGGGAACGTGGCGTCG | 1.05
CCTGCTAGGTCATGGTCAGCTACTCTACAGTATG | 1.46
CGGACTAGGTCAAGGACAGTGAATCTCCGCACGC | 0.867
TAGCCTAGGTCAGATCGGGCCCGTATACGCTATA | 0.22
TCGAGTAGCTTAGTCGGGGCATTCAGCCAACATA | -0.32
AGAATGAGGTTACGATCAGGGAAACAGAATACAT | 1.43
TCTTGTGGATCAATAGAGGTTAAGAAAGTGCGCT | 1.73
CAGCCTAGGTCAGGGCGAGTATAGGAGGAACGTT | 0.552
ATCTCTAGGCAAAGTTCAGTGAAAGATCGATAGA | 1.06
GCGACTGGGGCAAAGCAAGTTACCATAAGGTTGG | -0.206
ACTAGCAGGCCAATTTTGGGTCACTCAAACAAAG | 0.456
CCTTACGGGTCACTGCCAGGTTATAGCATTTGGA | 3.73
AGTCAAAGTTCAGGACGAGGTAACTTAAAGCACG | 3.1

Sequence | PBM binding z-score
AGGCAAAGTTCATCTAGGTAACGTAAGATATGCT | 4.86
CAAACTAGGTCACCGGAAGGTGAAAGTCCGCATG | 3.4
TCTAGCAGCCCAGAGGGTCACTCAAGAGGTACGG | 1.1
TCTGCTAGGTCAACGATGGTCAGCTAGTCTGCTA | 1.43
CCGACTGAGGCAGAAAGGTTACCATACCATCCGG | 0.732
CCTACTGGGCCACGAAAGGTCATTGGTTCAGTGA | 4.55
ATCGAAAGGTCGAGGTGAGTAGAGAGAAAGGGAA | 2.27
CCTACTGGGCCATCAGGTCATTGAAATCAACGTT | 1.28
TCATATATGTAAAAGGTGAAAGTCGGTGTGGTAA | 1.24
CCAGACAGGTGAAAGGTAACCCAGTCTGGTACGC | 0.645
CCTAGTTGGTCATGGTCACACACGCTATAGGTAC | 0.655
CCTAGTTGGTCAAGGTCACACAAGCTATAGGTAC | 4.38
CATACAGGGGCAGCTAGGCCAGAGTAGGGACGGC | -0.446
AGTCAAAGTTCACTAGGTAACATAAGATTCAGCT | 4.14
TAGCCTAGGTCATTCAGTGGCCAGTATAGAAAGC | 2.43
GGAACGAGGCCATTCGAGTTGATAGCATGGCGAT | 1.43
TCTTGTAGATCTAGCAGGTTAAGAAAGCCTGAGT | 0.391
AGAACGAGGACAATGAGTTGATAGCACGGGTGGC | 1.75
ATCGAAAGGCCGTGAGGTGAGTATACAGAAAGGC | -0.0584
CCGAGTAGGTTATGGGTCATTCAGGCAACGGTGA | 2.67
